High-throughput results from PubChem BioAssay.
A selection: hits, their analogues and other compounds. The true share with any hit is near 2.6%.
Cruzain inh noDet: blocks cruzain activity in detergent-free assay | P25779 | 2.3% of 200,000 active | Potency, µM, inactives show max response, negative = inhibition, actives largely listed as inhibitors | purified cruzain, Z-FR-AMC fluorescence, no detergent;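 also: plate controls were enzyme without inhibitor for no effect and buffer without enzyme for full effect; nearly all actives have a fitted effect of over 40% in size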
Target sequence (P25779 123-467 limits assumed): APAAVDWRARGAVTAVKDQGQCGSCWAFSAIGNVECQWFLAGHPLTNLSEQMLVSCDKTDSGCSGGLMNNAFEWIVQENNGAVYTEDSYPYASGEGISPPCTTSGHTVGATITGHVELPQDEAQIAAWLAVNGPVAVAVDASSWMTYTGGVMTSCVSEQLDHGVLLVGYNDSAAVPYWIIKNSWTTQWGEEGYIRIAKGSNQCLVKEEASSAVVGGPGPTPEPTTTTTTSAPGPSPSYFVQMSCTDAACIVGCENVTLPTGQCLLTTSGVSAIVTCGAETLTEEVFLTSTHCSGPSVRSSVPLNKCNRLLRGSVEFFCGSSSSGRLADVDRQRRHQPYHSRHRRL
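Detergent-free condition (0.00005% Triton X-100) in acetate buffer pH 5.5 with DTT. 1.5 nM enzyme and compound were pre-mixed 15 min, then 2 uM Z-FR-AMC substrate added; reaction progress from fluorescence change between first and third reads (60 s).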
Cruzain Triton: inhibitors of Trypanosoma cruzi cruzain with detergent. P25779. purified cruzain, Z-FR-AMC fluorescence, 0.01% Triton. Potency, µM, for inactives: max response, negative = inhibition, most hits filed as inhibitors. 0.43% of 200,000 active. AID 1478;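 also: plate controls were neutral wells for no effect and buffer without enzyme for full effect; nearly all actives have a fitted effect of over 40% in size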
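Sodium acetate buffer (100 mM, pH 5.5) containing 5 mM DTT and 0.01% Triton X-100 hosted 1.5 nM cruzain and test compound for 15 min at room temperature. Cleavage of 2 uM Z-FR-AMC was then tracked by fluorescence.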
Numbers without * were called inactive; ? = inconclusive. Calls follow the shape of the dose curve; as a rule, active = well fitted curve in the direction sought with a large enough effect; inconclusive = small, poorly fitted or top-dose-only effect, or another doubt; inactive = no such curve, though single readings can be large; an effect the other way counts as inactive or inconclusive. Potency is read from the fitted curve at half-maximal effect.

SMILES	Cruzain inh noDet	Cruzain Triton
O=C(CC1N=C2c3ccccc3N=C(SCc3ccccc3Cl)N2C1=O)NCCc1ccccc1 (stereo unspecified)	-6.2%	0.9%
Cc1nn(CCCC(=O)NCc2cccc(Cl)c2)c(=O)c2c1sc1ccccc12	?	-15.9%
COc1ccc(-c2noc(-c3ccccc3OCC(=O)Nc3ccc(C(C)=O)cc3)n2)cc1	-5.1%	-9.9%
COc1ccccc1C(=O)Nc1nnc(SCC(=O)Nc2ccc3c(c2)oc2ccccc23)s1	12.6µM*	1.6%
COc1cccc(N2CCN(C(=O)CCc3c(C)nc4c(c3C)c(=O)n(C)c(=O)n4C)CC2)c1	2.5%	1.9%
CCCCC(=O)Nc1ccc(C(=O)Nc2ccc(OC)cc2[N+](=O)[O-])cc1	15.8µM*	1.9%
CCOC(=O)Cc1csc(N/N=C/c2ccccc2)n1	0.7%	-7.1%
CCOc1ccc(C(=O)NCCc2csc(-c3ccc(C(F)(F)F)cc3)n2)cc1OCC	6.1%	-3.2%
Cc1cc(C(=O)NCc2ccccc2)c2c(C)nn(-c3cccc(F)c3)c2n1	-9.8%	-13.1%
COCCn1c(C)cc(O)c(C(c2ccccc2Cl)N2CCN(c3ccccc3)CC2)c1=O (stereo unspecified)	8.0%	0.7%
COc1ccc2[nH]c(=O)c(CN(C(=O)c3cccc(Cl)c3)c3ccccc3OC)cc2c1	7.1%	-12.9%
CCOC(=O)C(CC)N1CCN(Cc2ccc(F)cc2)C(=O)C1=O (stereo unspecified)	19.1%	-0.9%
COc1cc(Cl)c(C)cc1Nc1nc2ccccc2n2cnnc12	2.5%	1.9%
Cc1cccc(C(=O)Nc2nnc(SCC(=O)Nc3ccc4c(c3)oc3ccccc34)s2)c1	20µM*	-3.2%
CCOC(=O)c1ccc(NC(=O)c2cnc3c(-c4ccc(F)cc4)c(C)nn3c2C)cc1	?	-1.7%
CC(=O)[C@H]1CC[C@@H]2[C@]1(C)CC=C1[C@@]23C=C[C@]2(C[C@H](O)CC[C@@]12C)[C@H](C(=O)O)[C@@H]3C(=O)O	-3.1%	-3.3%
Cc1c(-c2cccc(NC(=O)Nc3ccccc3)c2)nc2ncccn12	17.8%	-5.5%
Cc1ccc(-n2ncc3c(NCc4ccccc4)ncnc32)cc1Cl	6.1%	1.8%
CC(C)(C)c1ccc(C2Sc3ccccc3NC3=C2C(=O)c2ccccc23)cc1 (stereo unspecified)	7.94µM*	-3.3%
Cc1ccc(NC(=O)COC(=O)c2ccccc2Nc2ccccc2)cc1	?	-8.6%
Cc1cccc(C2=N[C@@H](Cc3ccccc3)CO2)c1	-24.0%	-1.0%
CC(C)c1ccccc1NC(=O)COc1ccc2c(=O)c(Oc3ccc4ccccc4c3)coc2c1	31.6µM*	-2.7%
Cc1ccc(C(=O)N/C(=C/c2ccco2)C(=O)OCN2C(=O)c3ccccc3C2=O)cc1	0.398µM*	0.355µM*
CS(=O)(=O)N1CCC2(CCCN(C(c3ccccc3)c3ccccc3)C2)CC1	0.0%	-6.0%
CC(=O)Nc1ccc(NC(=O)C(C)OC(=O)CNC(=O)c2sc3ccccc3c2Cl)cc1 (stereo unspecified)	10µM*	11.2µM*
SMILES	Cruzain inh noDet	Cruzain Triton
CCC(=O)N1CCc2cc(S(=O)(=O)NCCC(=O)Nc3ccc(OC)c(Cl)c3)ccc21	2.3%	-3.6%
O=C(N/N=C/c1ccccc1Cl)c1[nH]c2ccc(Br)cc2c1-c1ccccc1	12.6µM*	-3.5%
O=C(Nc1ccc(Cl)cc1)[C@@H]1[C@@H]2C(=O)N(c3ccc(Cl)cc3)C(=O)[C@@H]2[C@H]2C=CC=NN21	20µM*	-5.5%
Cc1nc(C)c(-c2ccc(SCC(=O)Nc3ccc(Br)cc3)nn2)s1	?	-8.8%
N#CC1=C(N)n2c(s/c(=C\c3cccs3)c2=O)=C(C#N)C1c1cccs1 (stereo unspecified)	25.1µM*	-24.5%
Cc1cc(/C=C2/C(=N)N3C(c4ccccc4)=CSC3=NC2=O)c(C)n1-c1ccccc1	3.98µM*	0.6%
COc1ccc(S(=O)(=O)N2Cc3ccccc3CC2C(=O)Nc2ccc3c(c2)OCO3)cc1 (stereo unspecified)	25.1µM*	-3.9%
COc1ccccc1CNC(=O)CCCCn1c(=O)c2ccccc2n(CC(=O)Nc2c(C)cc(C)cc2C)c1=O	-3.1%	-1.1%
Cc1cc(C)c2oc(-c3ccc(C)c(NC(=O)/C=C/c4ccco4)c3)nc2c1	3.3%	-5.5%
CC1=NN(C(=O)c2ccncc2)C(=O)[C@@H]1N=Nc1ccc2ccccc2c1	-5.4%	-2.8%
O=C(NC(=S)Nc1ccc(N2CCOCC2)c(Cl)c1)c1cncc(Br)c1	-9.3%	-3.7%
CC1=CC2C(CC1=O)C(C)=CCC2C(C)C (stereo unspecified)	-2.0%	3.0%
Cn1c(N)c(C(=O)COC(=O)c2cc(-c3ccccc3)nc3ccccc23)c(=O)n(Cc2ccccc2)c1=O	12.6µM*	-0.4%
COc1ccccc1N=Nc1nc(-c2ccccc2)c(-c2ccccc2)[nH]1	-22.9%	-5.4%
O=S(=O)(Nc1ccc2oc3c(c2c1)CCCC3)c1cc(Cl)ccc1Cl	31.6µM*	-3.1%
Cc1ccc(CNC(=O)c2cccc(Nc3nc4ccccc4n4nnnc34)c2)cc1	-8.4%	-1.5%
Fc1ccc(N2CCN(c3ncnc4onc(-c5ccc(Cl)cc5)c34)CC2)cc1	3.9%	-7.8%
O=[N+]([O-])c1ccc(Oc2ccc(-c3cnc4ccccc4n3)cc2[N+](=O)[O-])cc1	?	-2.4%
c1ccc(-n2nnnc2-n2cnc3ccccc32)cc1	8.0%	3.1%
Cc1ccc(-c2cn3c(n2)sc2cc(C(=O)N4CCCCC4)ccc23)cc1	0.9%	0.0%
CC(=O)c1ccc(NC(=O)CSc2ccc3nnc(CCNS(=O)(=O)c4ccc(C)cc4)n3n2)cc1	-6.3%	-2.5%
O=C(COC(=O)CNC(=O)c1ccc(Cl)cc1)Nc1ncc(C(F)(F)F)cc1Cl	3.98µM*	7.94µM*
Cn1c(CCNC(=O)c2ccccc2)nc2ccccc21	-15.9%	11.2µM*
CCCN(CC1CC1)C(=O)CSc1nnc(-c2cc(-c3cccs3)nc3ccccc23)o1	15.8µM*	-4.0%
N#C/C(=C/c1cn(Cc2ccccc2Cl)c2ccccc12)C(=O)Nc1cccc(Cl)c1	3.16µM*	-1.6%
SMILES	Cruzain inh noDet	Cruzain Triton
CCCCNC(=O)C1CCC(Cn2c(=O)c3sccc3n(Cc3ccccc3)c2=O)CC1 (stereo unspecified)	-4.0%	-2.3%
COc1ccc(N2CSC3=C(C#N)C(c4ccc(OC)c(OC)c4)CC(=O)N3C2)c(OC)c1 (stereo unspecified)	-14.9%	-12.4%
Nc1nnc(CC(=O)N/N=C/c2ccc(-c3ccccc3Cl)o2)s1	-14.8%	-16.0%
CSc1cc2c(cc1C(F)(F)F)N(C(=O)Nc1cccnc1)CC2	7.94µM*	0.7%
CN(C)c1nc(SCC#N)nc(N2CCOCC2)n1	-7.0%	3.5%
Cc1nn(-c2ccccc2)c2sc(C(=O)Nc3cccc(Br)c3)cc12	20µM*	-2.3%
CCCCCn1cc2c(c1-c1ccccc1Br)c(=O)n(C)c(=O)n2C	12.0%	-4.0%
CCOc1ccc(NCc2nc3ccccc3n2CCOc2ccc(C)cc2)cc1	-9.4%	-8.5%
O=C(NCCc1ccccc1Cl)c1ccc2c(c1)nc1n2CCCCC1	-13.2%	-0.9%
Cc1ccc(O)c(/C=N/NC(=O)c2[nH]ncc2Br)c1	4.2%	-5.5%
COc1ccccc1C(=O)Nc1cccc(OCc2cc(=O)n3c4c(sc3n2)CCCC4)c1	1.0%	-0.4%
Cc1ccc(N2C(=O)[C@@H]3[C@H](C2=O)[C@H]2C=CC=NN2[C@@H]3C(=O)Nc2ccc(Cl)cc2)cc1	-0.6%	-8.1%
CCOc1ccc(CNC(=O)C2CCCN(c3nc4c(C)cc(C)cc4s3)C2)cc1 (stereo unspecified)	-4.5%	0.2%
CSCCC(NC(=O)c1ccc(Cl)cc1)C(=O)OCC(=O)Nc1cc(Cl)ccc1C (stereo unspecified)	?	22.4µM*
Cn1c(CCNC(=O)c2ccc(F)cc2)nc2ccccc21	2.51µM*	11.2µM*
Cc1cccc(N2CCN(C(=O)c3cnn(-c4ccccc4Cl)c3C3CCN(C(=O)OC(C)(C)C)CC3)CC2C)c1 (stereo unspecified)	-11.8%	-0.6%
